This passage reports Potency and outcome results from PubChem BioAssay (Tox21).

Test [1] is described as follows: qHTS assay to identify aromatase inhibitors - cell viability counter screen (AID 743084).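 Also: cells stimulated with testosterone during compound exposure; nearly all actives have a fitted effect of over 55% in size.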 In general terms: qHTS replaces the single test concentration by a dilution series.
In test [2] the target is Aryl hydrocarbon receptor (Homo sapiens) (UniProt P35869). As to the kind of experiment: qHTS assay to identify small molecule that activate the aryl hydrocarbon receptor (AhR) signaling pathway (AID 743085). Also: nearly all actives have a fitted effect of over 15% in size. Also: potency is read from the fitted curve at half-maximal effect.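 As to activation: HG2L7.5c1 human HepG2 liver cells with stably integrated DRE-driven firefly reporter; series mostly up to about 70 µM.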 The essentials: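 Luminescence read-out: ONE-Glo reagent, 30 min at room temperature, in HG2L7.5c1 HepG2 reporter cells treated 24 h at 37C. Viability was measured beforehand by CellTiter-Fluor fluorescence after 30 min at 37C.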

Test [3] in a line: qHTS assay to identify small molecule that activate the aryl hydrocarbon receptor (AhR) signaling pathway - cell viability counter screen (AID 743086).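 Also: HepG2 liver cells carrying the AhR DRE luciferase reporter; series mostly up to about 70 µM; nearly all actives have a fitted effect of over 45% in size.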 The essentials:
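HepG2-AhR-luc (HG2L7.5c1) cells, 4000/well, were preincubated 5 h at 37C, exposed to compound in qHTS format for 24 hr at 37C, then given CellTiter-Fluor for 30 min; viability was read as fluorescence in the reporter wells.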

Test [4] has as its target Peroxisome proliferator-activated receptor gamma (Homo sapiens) (UniProt P37231). As to the kind of experiment: qHTS assay to identify small molecule agonists of the peroxisome proliferator-activated receptor gamma (PPARg) signaling pathway (AID 743094; active = well fitted activation curve with a large enough effect in the signal ratio in the repeat runs, not every such curve was filed as active; the % refers to the signal ratio). In a few lines: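 Agonism was assessed in a beta-lactamase reporter system, HEK293H cells with a stably integrated UAS-bla construct under PPARg control; the 17 h treatment at 37C preceded a 1 h room-temperature FRET substrate read.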

A short description of test [5]: qHTS assay to identify small molecule antagonists of the peroxisome proliferator-activated receptor gamma (PPARg) signaling pathway - cell viability counter screen (AID 743194). Also: nearly all actives have a fitted effect of over 55% in size. In a few lines: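 PPARg-UAS-bla HEK293H cells were plated, rested 5 h at 37 C, then treated with compounds plus rosiglitazone (50 nM final) for 17 h at 37 C; viability was then read by CellTiter-Glo luminescence after 30 min at room temperature.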

A short description of test [6]: qHTS assay for small molecule agonists of the antioxidant response element (ARE) signaling pathway (AID 743202; active = well fitted activation curve with a large enough effect in the signal ratio in the repeat runs, not every such curve was filed as active; the % refers to the signal ratio). In a few lines:
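Following a 16 h, 37 C exposure of reporter HepG2 cells (ARE-driven beta-lactamase, 2,000 cells/well) to compounds, FRET substrate was applied for 2 h at room temperature and fluorescence intensity recorded.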

Test [7] is described as follows: qHTS assay for small molecule agonists of the antioxidant response element (ARE) signaling pathway - cell viability counter screen (AID 743203; calls by dose curve; also: nearly all actives have a fitted effect of over 55% in size). In a few lines:
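ATP content via CellTiter-Glo luminescence served as the viability measure. Cells: ARE-bla HepG2, 2,000 per well. Exposure: 16 hrs, 37C/5% CO2.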

Test [8] is described as follows: qHTS assay for small molecule activators of the heat shock response signaling pathway (AID 743210; active = well fitted activation curve with a large enough effect in the signal ratio in the repeat runs, with a control signal flat, not every such curve was filed as active; the % refers to the signal ratio; also: series mostly up to about 63 µM). In a few lines: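 Heat shock element–beta-lactamase HeLa reporter cells; qHTS with compounds for 5 h at 37 C; detection by FRET substrate fluorescence after 2.5 h at RT.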
Test [9] can be described thus: qHTS assay for small molecule activators of the heat shock response signaling pathway - cell viability counter screen (AID 743209). Also: nearly all actives have a fitted effect of over 50% in size. The essentials:
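Compounds dissolved in DMSO were added to overnight-plated HSE-bla HeLa cells and left 5 h at 37 C. Cell viability was quantified by luminescence using CellTiter-Glo.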

Test [10] has as its target Peroxisome proliferator-activated receptor gamma (Homo sapiens) (UniProt P37231). Description: qHTS assay to identify small molecule antagonists of the peroxisome proliferator-activated receptor gamma (PPARg) signaling pathway (AID 743191; calls by dose curve; also: series mostly up to about 63 µM; nearly all actives have a fitted effect of over 30% in size). The essentials: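 GeneBLAzer PPARg UAS-bla HEK293H cells carrying a UAS-driven beta-lactamase reporter were plated at 3000 cells/well, preincubated 5 h at 37C, then given compound for 17 h at 37C; LiveBLAzer B/G FRET substrate was read after 1 h at room temperature.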

Molecules are shown by their SMILES. Records with an inconclusive call do not appear. Calls of active or inactive are those of the source. Unless noted, calls follow the shape of the dose curve; as a rule, active = well fitted curve in the direction sought with a large enough effect in the repeat runs; inconclusive = weak or mixed curves; inactive = no such curve, though single readings can be large; an effect the other way counts as inactive or inconclusive.

Chain of Peroxisome proliferator-activated receptor gamma (Homo sapiens) (P37231 whole entry, looked up): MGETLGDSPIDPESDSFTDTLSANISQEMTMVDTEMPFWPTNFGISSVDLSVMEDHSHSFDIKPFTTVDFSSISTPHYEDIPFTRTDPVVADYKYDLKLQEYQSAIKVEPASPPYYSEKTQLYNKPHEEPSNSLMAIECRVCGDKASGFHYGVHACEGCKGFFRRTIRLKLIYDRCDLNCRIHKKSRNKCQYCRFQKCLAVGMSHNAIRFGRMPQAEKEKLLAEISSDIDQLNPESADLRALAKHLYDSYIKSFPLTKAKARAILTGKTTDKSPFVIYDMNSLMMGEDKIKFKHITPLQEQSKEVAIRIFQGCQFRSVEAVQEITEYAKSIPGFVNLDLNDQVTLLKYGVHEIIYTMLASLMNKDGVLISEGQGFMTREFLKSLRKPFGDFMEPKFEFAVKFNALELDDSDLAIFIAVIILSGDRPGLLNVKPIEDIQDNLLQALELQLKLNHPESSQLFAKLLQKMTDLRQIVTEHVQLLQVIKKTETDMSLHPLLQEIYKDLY
Chain of Aryl hydrocarbon receptor (Homo sapiens) (P35869 whole entry, looked up): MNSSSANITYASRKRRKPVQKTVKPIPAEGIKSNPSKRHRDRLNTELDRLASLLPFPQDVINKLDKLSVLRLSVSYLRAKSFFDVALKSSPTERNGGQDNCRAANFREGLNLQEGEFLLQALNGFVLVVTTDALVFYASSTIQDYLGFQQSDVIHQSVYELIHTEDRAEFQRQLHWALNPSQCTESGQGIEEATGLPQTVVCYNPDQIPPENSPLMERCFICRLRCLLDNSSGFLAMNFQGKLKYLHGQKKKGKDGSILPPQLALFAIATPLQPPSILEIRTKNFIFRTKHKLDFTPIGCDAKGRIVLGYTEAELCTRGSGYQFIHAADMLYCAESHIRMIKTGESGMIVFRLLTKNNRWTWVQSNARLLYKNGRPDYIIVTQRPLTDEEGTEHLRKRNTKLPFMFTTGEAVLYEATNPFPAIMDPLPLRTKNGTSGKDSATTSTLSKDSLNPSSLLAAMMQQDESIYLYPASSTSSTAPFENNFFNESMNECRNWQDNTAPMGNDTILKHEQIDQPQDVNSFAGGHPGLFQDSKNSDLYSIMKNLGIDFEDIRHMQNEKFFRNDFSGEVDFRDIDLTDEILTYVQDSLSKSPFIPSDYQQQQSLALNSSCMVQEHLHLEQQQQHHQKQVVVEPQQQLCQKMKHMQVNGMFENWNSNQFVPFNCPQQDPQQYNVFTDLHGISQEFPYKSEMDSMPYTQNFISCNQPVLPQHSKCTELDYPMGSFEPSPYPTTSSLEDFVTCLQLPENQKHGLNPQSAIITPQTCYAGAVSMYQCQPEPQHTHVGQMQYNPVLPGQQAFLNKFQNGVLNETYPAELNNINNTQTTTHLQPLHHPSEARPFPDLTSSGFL

With `CCOC(=O)C(C)(C)C`, the Potency result in test [1], in test [2], in [3] and in test [6] was “inactive” in each case. For the same compound, the compound was classed as inactive in [4], in [5], in [7] and in test [8].

Consider `CCCCCCCC[Si](OCC)(OCC)OCC`, for which the Potency entry in test [1], in test [2], in test [3] and in test [6] was “inactive” throughout. Moreover, the call in test [4], in [5], in test [7], in [9] and in test [8] was inactive.

As to `CCCOC(=O)CCCCC(=O)OCCC`, the Potency entry in test [1], in test [2], in test [3] and in test [6] was “inactive” in each case. Moreover, the result in test [4], in test [5], in test [7], in test [9] and in [8] was inactive.

As to `CCCO`, the Potency result in [1], in test [2], in test [3], in test [10] and in test [6] was “inactive” in each case. Further, the compound was classed as inactive in test [5], in [7], in test [9] and in test [8].

Turning to `CN=C(NC#N)NCCSCc1csc(N=C(N)N)n1`, the Potency entry in [1], in [2], in test [3] and in test [6] was “inactive” throughout. For the same compound, the compound was classed as inactive in [4], in [5], in test [7], in test [9] and in test [8].

Take `COc1cccc2sc(N)nc12`: the Potency result in test [1], in [3] and in test [6] was “inactive” throughout. The Potency in test [2] is 27.5 µM (active). In addition, the compound was called inactive in [4], in test [7], in test [9] and in [8].

For `OC(CCN1CCCCC1)(c1ccccc1)c1ccccc1`, the Potency entry in test [1], in test [3], in test [10] and in test [6] was “inactive” throughout. For the same compound, the Potency in test [2] is 21.1 µM (active). Also, the compound was called inactive in [5] and in test [7].

`CC(=O)OC(C(=O)c1ccccc1)c1ccccc1` (centres undefined): the Potency result in test [1], in [2], in test [3], in [10] and in test [6] was “inactive” throughout. The call in [5], in [7], in test [9] and in [8] was inactive.

For the compound `O=C1CC[C@H](C(=O)N2CCCCC2)N1`, the Potency result in test [1], in [2], in test [3] and in [6] was “inactive” in each case. Further, the call in test [4], in test [5], in test [7], in test [9] and in test [8] was inactive.

As to `Cc1cc(C)cc([N+](=O)[O-])c1`, the Potency entry in test [1], in [2], in test [3] and in test [6] was “inactive” in each case. The compound was called inactive in test [4], in [5], in test [7], in test [9] and in test [8].

On to `CC(=O)OC(C)c1ccccc1` (centres undefined), for which the Potency entry in test [1], in test [2], in test [3] and in test [6] was “inactive” each time. Moreover, the compound was classed as inactive in test [4], in test [5], in test [7], in test [9] and in [8].

As to `O=C(O)CCNC(=O)c1ccccc1`, the Potency result in [1], in [2], in test [3], in test [10] and in [6] was “inactive” in each case. The compound was called inactive in test [5], in test [7], in test [9] and in [8].

For the compound `O=C1OC(=O)c2cc(Oc3ccc4c(c3)C(=O)OC4=O)ccc21`, the Potency entry in [1], in test [2], in test [3] and in test [6] was “inactive” each time. Also, the result in [4], in test [5], in [7], in test [9] and in [8] was inactive.

Consider `C[C@H](CCC(=O)O)[C@H]1CC[C@H]2[C@@H]3[C@H](O)C[C@@H]4C[C@H](O)CC[C@]4(C)[C@H]3C[C@H](O)[C@]12C`, for which the Potency entry in test [1], in test [2], in test [3], in test [10] and in test [6] was “inactive” in each case. The result in [5], in test [7], in test [9] and in test [8] was inactive.

In the case of `Cc1cccc(Nc2ccncc2S(=O)(=O)NC(=O)NC(C)C)c1`, the Potency entry in test [1], in test [2], in [3], in [10] and in test [6] was “inactive” throughout. Further, the call in test [5], in [7], in [9] and in [8] was inactive.

On to `C=C(C)C(=O)OC`, for which the Potency entry in [1], in test [2], in test [3] and in test [6] was “inactive” in each case. Further, the compound was classed as inactive in [4], in test [5], in [7] and in test [8].

As for `CC1=CC[C@H](CC=O)C1(C)C`, the Potency result in [1], in [2], in [3], in test [10] and in test [6] was “inactive” throughout. In addition, the call in test [5], in test [7], in [9] and in test [8] was inactive.

Regarding `C=C(C)C(=O)OCCCCCCOC(=O)C(=C)C`, the Potency entry in test [1], in [2], in test [3], in test [10] and in [6] was “inactive” each time. In addition, the compound was classed as inactive in test [5], in test [7], in [9] and in [8].

Take `OC[C@@H](O)[C@H](O)[C@@H](O)[C@@H](O)CO`: the Potency result in [1], in test [2], in test [3], in test [10] and in [6] was “inactive” in each case. Besides, the compound was classed as inactive in test [5], in [7], in test [9] and in test [8].

With `CCCC(C)CC` (centres undefined), the Potency entry in [1], in [2], in test [3], in test [10] and in test [6] was “inactive” in each case. In addition, the outcome in [5], in test [7], in [9] and in test [8] was inactive.

As for `CCCCOC(=O)[C@@H](C)Oc1ccc(Oc2ccc(C(F)(F)F)cn2)cc1`, the Potency entry in [1], in test [2] and in test [3] was “inactive” each time. Besides, the compound was called inactive in [4], in test [5], in test [7] and in test [8].

Take `OCCCCCCCl`: the Potency entry in [1], in test [2], in test [3] and in [6] was “inactive” each time. For the same compound, the compound was classed as inactive in [4], in test [5], in test [7], in [9] and in test [8].

Regarding `Nc1cc(Cl)cc(S(=O)(=O)O)c1O`, the Potency result in test [1], in [2] and in [3] was “inactive” throughout. Besides, the compound was called inactive in test [4], in test [5], in test [7], in test [9] and in [8].

As for `SCCSCCS`, the Potency result in [1], in [2], in test [3] and in test [6] was “inactive” throughout. The compound was called inactive in test [4], in [5], in [7] and in test [8].

Consider `O=P(O)(O)OCC(O)CO` (centres undefined), for which the Potency entry in test [1], in [2], in [3], in test [10] and in test [6] was “inactive” each time. The call in test [5], in test [7] and in test [9] was inactive.

Regarding `CCC(C)(C)C1CCC(=O)CC1`, the Potency entry in [1], in test [2], in test [3] and in test [6] was “inactive” each time. Besides, the compound was called inactive in test [4], in test [5], in [7], in test [9] and in test [8].

As for `CCCCCCCCOC(C)=O`, the Potency result in [1], in test [2], in test [3], in [10] and in test [6] was “inactive” in each case. For the same compound, the call in test [5], in [7] and in [9] was inactive.

With `CCNC(=O)NCCCOc1cccc(CN2CCCCC2)c1`, the Potency result in test [1], in test [2], in test [3] and in test [6] was “inactive” each time. Also, the compound was classed as inactive in [4], in test [7] and in test [9].
